Compound activity (PubChem)
The list is not random: actives were taken first. Their share in the collection is about 32%.
CYP2C19 inh: blockers of cytochrome P450 2C19 activity – biochemical, luminescence, ADME assay, primary screen. CYP2C19 Supersomes, luciferin-H EGE luminescence, 30 min. inhibition, % at 5 µM. hit rate 21% among 96,000;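 active = CYP2C19 inhibition above a set limit at 5 µM in the primary screen, cut at about 50% in these data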;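 note: plate controls were negative control wells for no effect and 2.5 mM tranylcypromine positive control for full effect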
CYP2C9 activ: human CYP2C9 activators, primary screen, biochemical, luminescence | Cytochrome P450 2C9 (Homo sapiens), P11712 | recombinant CYP2C9, luciferin-H conversion; active compounds read high; factor 1 = untreated enzyme, 0 = blocked | activation factor at 5 µM | hit rate 1.4% among 96,000 | AID 1024, 2008;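 active = activation factor of 2 or more for CYP2C9 at a 5 µM dose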;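 note: 0 = sulfaphenazole-blocked wells and 1 = vehicle-only wells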
Target sequence (P11712 whole entry, looked up): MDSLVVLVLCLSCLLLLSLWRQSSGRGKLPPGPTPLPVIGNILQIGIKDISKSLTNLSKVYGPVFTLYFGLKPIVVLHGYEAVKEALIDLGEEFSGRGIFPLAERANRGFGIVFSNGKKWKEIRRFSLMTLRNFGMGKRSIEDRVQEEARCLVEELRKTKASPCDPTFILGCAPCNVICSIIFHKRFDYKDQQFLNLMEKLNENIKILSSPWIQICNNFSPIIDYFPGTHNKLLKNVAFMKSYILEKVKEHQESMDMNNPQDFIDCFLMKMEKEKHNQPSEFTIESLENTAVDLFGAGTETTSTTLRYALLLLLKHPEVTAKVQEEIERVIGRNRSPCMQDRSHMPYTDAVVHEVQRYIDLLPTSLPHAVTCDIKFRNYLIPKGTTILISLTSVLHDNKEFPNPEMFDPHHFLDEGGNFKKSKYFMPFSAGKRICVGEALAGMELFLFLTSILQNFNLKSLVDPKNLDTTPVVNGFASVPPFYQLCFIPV
PostGolgi yeast: phenotypic screen on post-Golgi transport, primary screen; post-Golgi transport phenotypic cell assay; inhibition, % at 10 µM; hit rate 0.9% among 98,000; AID 739, 2007;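 note: yeast cells grown in 1536-well plates; yeast grown about 18 h at 30C before absorbance read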
PostGolgi ctrl: growth inhibition of yeast control strain, primary screen, counter-screen for post-Golgi transport modulator project; efflux-deficient yeast background strain, growth absorbance A615, 16 h; inhibition, % at 10 µM; hit rate 5% among 98,000; AID 738, 2007
CYP2C19 act: human CYP2C19 activators, primary screen, biochemical, luminescence; activation factor at 5 µM; Cytochrome P450 2C19 (Homo sapiens), P33261; recombinant CYP2C19, luciferin-H EGE luminescence; active compounds read high; 0 = fully inhibited enzyme, 1 = untreated enzyme; 96,000 tested, under 10 active;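 active = activation factor of at least 2 at 5 µM in the primary screen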;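 note: 0 = wells with 2.5 mM tranylcypromine and 1 = vehicle-only wells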
CYP2C9 inh: blockers of cytochrome P450 2C9 activity – biochemical, luminescence, ADME assay, primary screen | P11712 | CYP2C9 Supersomes, luciferin-H conversion | inhibition, % at 5 µM | hit rate 20% among 96,000;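 active = blocking of liver enzyme CYP2C9 beyond about 50% at 5 µM, limit read from the data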
* = called active by the depositor; . = no result given. Cut-off read from the data, not from the text of the source, unless noted: active = inhibition above about 30%; inactive = the rest.

SMILES	CYP2C19 inh	CYP2C9 activ	PostGolgi yeast	PostGolgi ctrl	CYP2C19 act	CYP2C9 inh
Cc1ccc(NC(=O)c2ccc(-n3cncn3)c([N+](=O)[O-])c2)cc1	100*	0.1	1	23	0	91*
Cc1nc(SCC(=O)N(C)C2CCCCC2)[nH]c(=O)c1Cc1ccccc1	60*	0.3	1	3	0.4	69*
O=Nc1c(O)n(Cc2ccc(Cl)cc2)c2ccccc12	84*	0.1	-5	17	0.2	90*
COc1ccc(-c2cc(C(F)(F)F)c(C#N)c(SCC(=O)Nc3ccc(C)cc3)n2)cc1	12	0.5	0	7	0.9	49
COc1ccccc1N1CCN(CCOc2c(OC)cccc2OC)CC1	15	2.2*	3	3	0.9	-118
O=c1c2ccccc2sc2nc(C3CCCCC3)n(Cc3ccco3)c(=O)c12	10	1	47*	50*	0.9	1
COc1ccccc1NC(=O)CN(Cc1ccco1)C(=O)c1cccs1	16	0.7	12	8	0.8	27
COc1ccccc1N1CCN(C(=O)CSc2nc(-c3ccccc3)cc(=O)[nH]2)CC1	.	.	-5	4	.	.
O=C(OCCN1CCOCC1)C(c1ccccc1)c1ccccc1	70*	0.4	1	2	0.3	56*
Cc1ccccc1NC(=S)NCc1cccs1	47	0.8	-5	3	0.5	16
COc1ccc(CN2C(=O)CCC2(C)C(=O)NCc2cccnc2)c(OC)c1 (configuration not stated)	-6	1	-4	3	1.1	3
CCN(CC)C(=O)CSc1nnc([C@H](Cc2c[nH]c3ccccc23)NC(=O)OC(C)(C)C)o1	53*	0.4	2	6	0.5	62*
COc1cccc(NC2SC(=O)N(c3ccccc3)C2=O)c1 (configuration not stated)	-6	0.8	2	2	1.1	22
O=S(=O)(c1ccc(Cl)cc1)N1CCCC1c1nc(-c2ccc(Cl)cc2)no1 (configuration not stated)	.	.	18	20	.	.
CN(C)c1ccc(N/C=C/C(=O)c2ccccc2)cc1	99*	0.3	-5	3	0	73*
C=CCN(CC=C)C(=O)C(=O)c1cc(C)n(-c2ccc([N+](=O)[O-])cc2)c1C	98*	0.6	9	7	0	44
CCOC(=O)CC(=O)CSC1=C(C#N)C(c2ccccc2OC)CC(=O)N1 (configuration not stated)	62*	0.4	4	14	0.4	63*
CCCCn1c(SCC(=O)N2CCCCC2)nc2cc(S(N)(=O)=O)ccc21	9	0.8	-3	25	0.9	24
C=CCNC(=O)CCNS(=O)(=O)c1ccc(Br)cc1	20	1.6	-4	8	0.8	-59
COC(=O)c1cc(OC)c(OC)cc1NC(=O)CN1CCOCC1	7	0.7	0	4	0.9	28
Cc1nc2ccccc2c(=O)n1C1CCCCCC1	58*	0.9	-2	5	0.4	13
CCOC(=O)C1=C(C)NC(=O)NC1c1c(C)nn(-c2ccccc2)c1Cl (configuration not stated)	30	0.5	-4	4	0.7	46
Cc1cc(C)cc(N(CC(=O)NC2CCCCC2)C(=O)c2ccc(C)s2)c1	26	1.1	-4	15	0.7	-5
C=CCn1c(COC)nnc1SCC(=O)c1ccc(F)cc1	36	1.2	-9	14	0.6	-17
Cc1cc(Cl)ccc1NC(=S)NCCC(c1ccccc1)c1ccccc1	88*	0.2	1	14	0.1	85*
SMILES	CYP2C19 inh	CYP2C9 activ	PostGolgi yeast	PostGolgi ctrl	CYP2C19 act	CYP2C9 inh
O=C(NC(O)C(=O)c1cccs1)c1cccnc1 (configuration not stated)	-4	1.1	-13	7	1	-7
Cn1c(=O)[nH]c(=O)c2c1nc(NCc1ccco1)n2CCCc1ccccc1	0	0.9	5	6	1	7
COCCNC(=O)c1cnn2c(C(F)(F)F)cc(-c3ccc4c(c3)OCO4)nc12	19	0.6	-2	0	0.8	36
CCOC(=O)Cn1c(=O)n(Cc2ccco2)c(=O)c2ccc(C(=O)NC3CCCC3)cc21	39	0.5	0	4	0.6	48
COc1ccc(C)cc1NC(=O)CN1CCN(CC(=O)Nc2ccccc2F)CC1	61*	0.9	-4	11	0.4	12
O=C(OCn1ncc(Cl)c(Cl)c1=O)c1ccc(C(F)(F)F)cc1	83*	0.8	109*	68*	0.2	22
Cc1nc(NC(=O)c2ccccc2)sc1-c1csc(NCc2ccco2)n1	89*	0.7	7	23	0.1	30
Cn1c(C(=O)NCCc2c[nH]c3ccccc23)cc2sccc21	54*	1.2	-2	12	0.5	-23
CC1CCCC(NC(=O)C2CCCN2S(=O)(=O)c2cccc3nsnc23)C1C (configuration not stated)	87*	0.4	-1	14	0.1	57*
Cn1cc(C(=O)c2cccc(Cl)c2Cl)cc1C(=O)O	-9	1.1	-7	1	1.1	-8
COc1ccccc1C(CCN(Cc1cccs1)C(C)=O)c1ccco1 (configuration not stated)	92*	0.1	0	38*	0.1	90*
CC(C)(C)c1cc(CN2CCCC(O)C2)c(O)c(C(C)(C)C)c1 (configuration not stated)	21	0.6	-3	29	0.8	37
C=C(C)Cn1c(CCNC(=O)C(C)(C)C)nc2ccccc21	27	1	4	4	0.7	-2
Cc1ccc(NC(=O)c2ccc(CSc3nnc(C)s3)cc2)cc1	.	.	-7	-3	.	.
Cn1c(SCC(=O)N2CCc3ccccc3C2)nnc1-c1cccs1	-6	1.1	6	-2	1.1	-9
COc1ccc(NC(=O)c2ccco2)cc1N	15	0.9	2	11	0.8	13
CC(=O)c1ccc(NC(=O)C2CCN(S(=O)(=O)c3cccc4cccnc34)CC2)cc1	4	1.9	0	25	1	-86
CCOc1c(OC)cccc1C1CC(=O)Nc2cc3c(cc21)OCCO3 (configuration not stated)	94*	0.3	-1	5	0.1	70*
O=C(c1ccco1)N1CCN(c2ncnc3scc(-c4ccccc4)c23)CC1	8	0.6	13	10	0.9	38
O=c1[nH]c2ccc(Cl)cc2c(-c2ccccc2)c1N1CCN(c2ccccn2)CC1	-8	0.6	31*	82*	1.1	39
CCCn1c(O)c(CN2CCCCC2)c(C)c(C#N)c1=O	-8	0.4	3	0	1.1	63*
